Laboratory results as given in PubChem BioAssay AID602179 (National Center for Advancing Translational Sciences (NCATS), 2012).
The campaign covered roughly 390,000 compounds. About 360 (0.092%) were called active. Calls come from the whole dose curve; as a rule, active = well fitted inhibition curve with a large enough effect; inconclusive = small, poorly fitted or top-dose-only effect; inactive = no such curve, though single readings can be large or run the other way. For the sample, actives were picked, then their nearest neighbours and some compounds at random.

Biological target: Isocitrate dehydrogenase [NADP] cytoplasmic (Homo sapiens) (UniProt O75874)
Assay: qHTS for Inhibitors of mutant isocitrate dehydrogenase 1 (IDH1): qHTS; note: nearly all actives have a fitted effect of over 65% in size
Conditions: IDH1-R132H enzyme, NADPH consumption, diaphorase/resazurin fluorescence; series mostly up to 76.6 µM; activity change, negative = inhibition: at the top concentration
Text: Unbiased genomic sequencing for 22 glioma genomes found recurrent mutation of isocitrate dehydrogenase 1 (IDH1) on chromosome 2q33-a gene encoding the cytosolic isoform of IIDH1associated with the tricarboxylic acid cycle (TCA) that catalyzes the oxidative decarboxylation of isocitrate, yielding alpha-ketoglutarate and CO2 via NADP+ to NADPH conversion. Subsequent studies confirmed the recurrent IDH mutations in up to 70% of secondary gliomas and in 10% of AML cases. […] This in effect defines IDH1 as an oncogene, and provides an extraordinary opportunity to discover chemical probes against mutant IDH1 that may translate into much needed new therapies for glioma and AML patients. […] NIH Chemical Genomics Center [NCGC] NIH Molecular Libraries Probe Centers Network [MLPCN] MLPCN Grant: DA032129 Assay Submitter (PI): Lenny Dang, Agios Pharmaceuticals
IDH1-R132H (0.5 ug/mL) was dispensed into black, solid-bottom 1536-well plates at 3 uL/well in 20 mM Tris-HCl (pH 7.5), 150 mM NaCl, 10 mM MgCl2, 4 mM beta-ME, and 0.05% protease-free BSA. Then, 23 nL of compounds or DMSO were delivered to each well using a pin tool. A pre-read was run on the Viewlux to identify fluorescent compounds (540 nm excitation filter, 598 nm emission filter, bodipy mirror and 2 second exposure). After 30 minutes of incubation with compound, 3 uL of substrate mix were dispensed (0.016 mM NADPH, 2 mM alpha-KG, 20 mM Tris-HCl (pH 7.5), 150 mM NaCl, 10 mM MgCl2, and 0.05% protease-free BSA). Plates were spun for 1 min at 1000xg and incubated at room temperature for 80 min. Then 1.5 uL of each detection reagent component for the coupling system were added (0.12 mg/mL diaphorase and 0.072 mM resazurin, each in 20 mM Tris-HCl (pH 7.5), 150 mM NaCl, 10 mM MgCl2, and 0.05% protease-free BSA ) The protein, substrate and two detection components were maintained at 4 °C throughout the screen. Additionally, the substrate and resazurin reagents were protected from light. The plates were measured on an Envision plate reader for fluorescence signal using a 540 nm excitation filter and 590 nm emission filter with 10 flashes. 1x and 0x (no-enzyme) IDH1-R132H enzyme control were used to normalize %Activity of identified inhibitors; 0x enzyme values corresponded to 100% Activity (full inhibition), while 1x IDH1-R132H enzyme values were used to normalize 0%Activity (no inhibition). Concentration-response curves were fitted to the signals arising from the resulting fluorescence. The concentration-effect curves were then classified based on curve quality (r2), response magnitude and degree of measured activity, and compounds were subsequently categorized based on their curve class. […] Keywords: isocitrate dehydrogenase, IDH1, IDH1-R132H, MLSMR, MLPCN, NIH Roadmap, qHTS, NCGC
% is set by controls: 0 for no effect and ±100 for the full control effect; potency is the fitted concentration of half-maximal effect.

Isocitrate dehydrogenase [NADP] cytoplasmic (Homo sapiens), sequence (O75874 whole entry R132H, change not shown): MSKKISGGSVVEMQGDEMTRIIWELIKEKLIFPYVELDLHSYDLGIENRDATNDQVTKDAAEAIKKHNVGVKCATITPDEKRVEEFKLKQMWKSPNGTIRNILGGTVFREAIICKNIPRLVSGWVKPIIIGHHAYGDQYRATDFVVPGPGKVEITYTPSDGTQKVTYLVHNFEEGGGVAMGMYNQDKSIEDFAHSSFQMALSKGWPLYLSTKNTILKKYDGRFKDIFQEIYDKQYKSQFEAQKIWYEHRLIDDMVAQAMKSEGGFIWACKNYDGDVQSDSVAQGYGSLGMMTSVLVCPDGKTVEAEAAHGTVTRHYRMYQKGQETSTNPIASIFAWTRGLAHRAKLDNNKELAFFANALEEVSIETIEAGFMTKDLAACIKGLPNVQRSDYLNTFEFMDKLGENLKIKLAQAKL

Activity change, negative = inhibition, inactive:
COc1ccc(-c2nc(C)c(CCNC(=O)c3ccc(C(F)(F)F)cc3)s2)cc1OC 4.38%
CN(Cc1ccccc1)c1ccc(-c2nc(-c3ccccc3)no2)cc1[N+](=O)[O-] 10.1%
Cc1c(Cl)cccc1-c1ccc(CNCCCSc2nnnn2C)o1 0%
O=C(Nc1c(-c2ccc(F)cc2)nc2ccccn12)c1cccc(F)c1 -3.61%
Cc1cc(Cl)ccc1NC(=O)Cc1ccc(NC(=O)N2CCCCc3ccccc32)cc1 -7.17%
Cc1ccc(-c2cc(-c3coc4ccccc4c3=O)c3c(n2)-c2cc(Cl)ccc2OC3)cc1 -15%
COc1ccc(NC(=O)Cn2cc(C(=O)c3ccncc3)c(=O)c3cc(C)ccc32)cc1Cl -15.1%
COc1cccc(NC(=O)C(=O)NCC(c2ccc3c(c2)OCO3)N2CCN(C)CC2)c1 (stereo not given) 4.3%
CCCCOc1ccc(Cn2c(=O)oc3ccc(C)cc32)cc1OC 0.174%
COC(=O)c1cc(NC(=O)c2cnc(SC)nc2-c2ccccc2)cc(C(=O)OC)c1 1.46%
COc1ccc(S(=O)(=O)NCc2cccn2Cc2cccc(C)c2)cc1 -0.432%
O=C(CN1C(=O)CCn2nc(-c3ccccc3)cc21)NCc1ccccc1 8.18%
CSc1ccc(CCNC(=O)c2ccc3c(c2)nc2n3CCOC2)cc1 17.1%
O=C(Nc1ccccc1Br)c1cc(CN2CCCC2)on1 18.6%
O=c1c(=O)n(Cc2c(F)cccc2Cl)ccn1Cc1ccccc1 -0.719%
CCOC(=O)c1ccc(NC(=O)Cn2c(=O)n(-c3ccc(C)cc3)c(=O)c3c2cnn3C)cc1 0%
COc1ccccc1NC(=O)C1=C(C)Nc2nc(SCC(=O)c3ccc(C)cc3)nn2C1c1ccccc1C (stereo not given) 9.04%
CCN(CCCCOC(=O)c1ccc(OC)c(OC)c1)C(C)Cc1ccc(OC)cc1 (stereo not given) 1.03%
O=C(CN1C(=O)COc2ccc(S(=O)(=O)N3CCCCCC3)cc21)N1CCN(c2cccc(C(F)(F)F)c2)CC1 0.874%
Cc1nn(-c2ccc(N3CCCCC3)nn2)c(C)c1CCC(=O)NCc1ccccc1F 0%
O=C(CN1CCSc2ccccc21)N1CCN(c2ccccc2)CC1 9.76%
CCC(=O)Nc1cccc(C(=O)OCc2cc(=O)n3nc(CC)sc3n2)c1 -9.41%
CCOC(=O)C1CCN(c2ncnc3c2c(-c2ccccc2)cn3-c2ccc(C)cc2)CC1 1.59%
CCc1ccc(CNC(=O)c2cc3c(=O)n(CC)c4ccccc4c3s2)cc1 -6.61%
O=C(CSc1nnc(CNC(=O)c2ccccc2)n1-c1ccc(F)cc1)Nc1ccccc1F -2.52%
CC1CCCCN1S(=O)(=O)c1ccc(F)c(C(=O)Nc2ccccc2C(F)(F)F)c1 (stereo not given) -7.74%
Cc1ccc(N2CC(C(=O)Nc3ccc(N(C)C)cc3)CC2=O)cc1Cl (stereo not given) -6.08%
COc1ccccc1Nc1nc(N)nc(N)c1S(=O)(=O)c1ccccc1 8.86%
COc1cc(C(=O)N2CCN(c3ccc(Nc4ccc(C)cc4)nn3)CC2)cc(OC)c1OC 4.91%
Cc1ccc(Cl)cc1N1CCN(C(=O)c2cnc3c(-c4ccc(F)cc4)c(C)nn3c2C)CC1 -4.49%
Cc1cc(N2CCN(c3cccc(C(F)(F)F)c3)CC2)n2nc(-c3ccccc3)nc2n1 -9.04%
CCC(=O)N1CCc2cc(S(=O)(=O)NCCC(=O)Nc3cccc(C)c3C)ccc21 0%
COC(=O)c1c(-c2ccsc2)oc2ccc(-c3cc(OC)c(OC)c(OC)c3)cc12 18.5%
CCC(=O)N1N=C(c2ccc(OC)cc2)CC1c1cn(-c2ccccc2)nc1-c1cccs1 (stereo not given) 6.3%
O=C(CSc1oc(-c2ccco2)nc1S(=O)(=O)c1ccccc1)c1ccc(Cl)cc1 8.02%
CCOc1ccc(-c2n[nH]c3c2C(c2ccccc2OC)N(c2ccc(Br)cc2)C3=O)cc1 (stereo not given) -10.1%
COc1ccc(CNC(=O)c2cc3c(s2)-c2ccccc2OC3)cc1 7.22%
CCOc1ccc(S(=O)(=O)N(CC(=O)NCCSCc2ccc(C)cc2)c2ccccc2)cc1 8.13%
CCOc1ccc(NC(=O)c2cn(C3CCCCC3)c(=O)c3c2c2ccccc2n3C)cc1 -10.2%
COc1cc(C(=O)N(Cc2ccc(C(C)C)cc2)C2CCS(=O)(=O)C2)cc(OC)c1OC (stereo not given) 8.8%
Cc1ccc(C)c(NC(=O)C2CCCN(S(=O)(=O)c3cn(C)cn3)C2)c1 (stereo not given) -0.0051%
Cc1ccc2nc(-c3ccc(C)c(NC(=O)Cc4ccccc4)c3)oc2c1 4.91%
Cc1ccc(OCC(=O)OCc2cc(=O)n3nc(C4CC4)sc3n2)cc1C 1.02%
COc1ccc(CCNC(=O)CCc2c(C)nc3c(c(C)nn3-c3ccc(C)c(C)c3)c2C)c(OC)c1OC -2.76%
COc1ccc(Cn2ccn(Cc3cccc(OC)c3)c(=O)c2=O)cc1 -4.83%
COc1ccc(CCNC(=O)c2ccc3c(c2)nc(C)n3-c2ccc(Br)cc2)cc1OC 6.54%
COc1ccc(-c2nnc(SCC(=O)Nc3ccccc3C)o2)cc1OC -3.15%
O=C(COc1ccccc1Cl)Nc1ccc2nc(SCC(=O)N3CCCC3)sc2c1 -3.02%
CCOc1cc(C2C(C(=O)OC)=C(C)NC3=C2C(=O)c2ccccc23)ccc1O (stereo not given) 3.72%
COc1ccc(C(=O)Nc2ccc(-n3nncc3-c3ccccc3)cc2)cc1OC -24.8%
O=C(NCC(c1cccnc1)N1CCc2ccccc21)c1cccc(C(F)(F)F)c1 (stereo not given) -1.72%
COc1cc(OC)c(NC(=O)c2cc(S(=O)(=O)N3CCCC3)cn2C)cc1Cl -0.894%
O=C(NCCc1ccc(Cl)cc1)c1ccc2nc(CCc3ccccc3)oc2c1 -6.32%
CCCN1CCN(CCCNC(=O)c2ccc3nc(Cc4ccccc4)oc3c2)CC1 29.4%
COc1ccccc1Nc1c2c(nc3ccc(NC(=O)/C=C/c4cc(OC)c(OC)c(OC)c4)cc13)CCCC2 1.05%
CCc1ccc(C2C(C(=O)Nc3ccccc3)=C(C)Nc3c(C(=O)Nc4ccc(C)cc4)cnn32)cc1 (stereo not given) -18.3%
CCOC(=O)c1ccc(N2C(=O)c3n[nH]c(C)c3C2c2ccc(O)c(OC)c2)cc1 (stereo not given) 8.11%
COc1cc2ccccc2cc1C(=O)Nc1cccc(-c2nc3ccccc3o2)c1 -0.407%
CCc1ccc(S(=O)(=O)c2nnn3c2nc(N2CCN(CC)CC2)c2sccc23)cc1 -17.2%
COc1cccc(-n2ccn(CC(=O)NCc3ccc(C)cc3)c(=O)c2=O)c1 -2.1%
CCOc1ccc(Nc2nc3c(S(=O)(=O)c4cccc(Cl)c4)nnn3c3ccsc23)cc1 11.3%
CCOC(=O)c1ccc(NC(=O)CCS(=O)(=O)c2ccc(C)cc2)cc1 19.8%
CCN(CCCNC(=O)c1cc2cc3cc(OC)ccc3nc2s1)c1ccccc1 3.91%
Cc1noc(/C=C/N(C)C)c1S(=O)(=O)N1CCCC(C(=O)Nc2cccc(F)c2)C1 (stereo not given) 2.9%
Cc1ccc(O)c(NC(=O)c2cc(-c3ccc(F)cc3)no2)c1 0%
COc1ccc(CN(C(=O)CSc2nnc(-c3ccc(OC)c(OC)c3)o2)c2ccc(F)cc2)cc1 3.1%
Cc1ccccc1Nc1nn2c(=O)c3ccc(C(=O)NCCc4ccc(Cl)cc4)cc3nc2s1 2.65%
COc1ccc(-c2nc(CN3CCC(C(=O)NCCN(CC(C)C)CC(C)C)CC3)c(C)o2)cc1OC -5.21%
CCOc1ccc(CNC(=O)Cn2cc3c(n2)-c2c(oc(C(=O)N4CCCC4)c2C)CC3)cc1 -2.43%
Cc1ccc(-c2nnc(Nc3cccc(Br)c3)c3ccccc23)cc1S(=O)(=O)NCC1CCCO1 (stereo not given) -14.4%
CCOc1cccc(C(=O)Nc2nnc(S(=O)(=O)N(C)c3ccc(C)cc3)s2)c1 0%
Cc1cc(C)c2oc(C(=O)Nc3ccc(S(=O)(=O)N(C)c4ccccc4)cc3)cc(=O)c2c1 1.76%
Cc1ccc(CSc2nc3cccnc3n2Cc2ccc(C(=O)NC3CC3)cc2)cc1 0.151%
NS(=O)(=O)c1ccc2nc(NC(=O)COc3ccccc3)sc2c1 16.5%
CCOC(=O)c1cccc(NC(=O)Cn2cnc3nc4c(cc3c2=O)CCCC4)c1 -4.55%
CCOC(=O)c1c(C)oc2nc(C)nc(N(CC(C)C)CC(C)C)c12 -5.12%
Cc1ccc(C(=O)N2c3ncnn3C3(CCCCC3)[C@@H]3CCCC[C@@H]32)cc1 -7.57%
O=C(c1ccccc1F)N1CCC(c2nc3c(nnn3Cc3cccc(F)c3)c(=O)[nH]2)CC1 7.98%
COc1ccc(Cl)cc1NC(=O)CSc1nc2ccccc2c2nc(-c3ccccc3)nn12 11.3%
CCc1ccc(NC(=O)C2CCCN2S(=O)(=O)c2ccc3nc(-c4ccccc4)[nH]c3c2)cc1 (stereo not given) 12.1%
CSc1ccc(C2c3c(oc4ccccc4c3=O)C(=O)N2CCCN2CCOCC2)cc1 (stereo not given) -26.3%
Cc1ccc(C(=O)Nc2ccc(C(=O)O)cc2)cc1S(=O)(=O)Nc1ccccc1 8.34%
N#Cc1ccc(-c2cccs2)nc1SCc1ccc(Br)cc1 -10.1%
Cc1ccc(-n2ncc3c(N4CCC(C(N)=O)CC4)ncnc32)cc1 -7.51%
CCc1ccc(N(CC)C(=O)CCn2cnc3onc(-c4ccc(F)cc4)c3c2=O)cc1 -16.8%
O=C(/C=C/c1ccccc1)Nc1cc(-c2nc3cc(Cl)ccc3o2)ccc1Cl 3.86%
COc1cc(OC)c(C2C=C(C(=O)O)Nc3ncnn32)cc1OC (stereo not given) -1.93%
O=c1cc(CSc2ncn[nH]2)[nH]c2ccc(F)cc12 11.8%
CCOC(=O)c1c(C)n(S(=O)(=O)c2ccc(C)cc2C)c2ccc(NS(=O)(=O)c3ccc(C)cc3C)cc12 -0.772%

Potency, active:
COc1ccc(CNC(=O)COC(=O)C2=Cc3ccccc3OC2)cc1 52.1 µM
COC(=O)c1ccc(-c2c(-c3ccccc3)ncc3cc(OC)c(OC)cc23)cc1 39.8 µM
O=[N+]([O-])/C=C/c1ccc2c(ccn2Cc2ccccc2)c1 20.7 µM
CCCNc1ncnc2c1c(-c1ccccc1)cn2-c1ccc(OCC)cc1 28.2 µM
COc1ccc(C(CCN(Cc2ccc(OC)c(OC)c2)C(=O)CCl)c2ccccc2)cc1 (stereo not given) 36.9 µM
CCCc1nc2c(c(=O)c3ccccc3n2C)c(=O)n1C1CCCCCC1 46.5 µM
